Tb PYK inh: T. brucei pyruvate kinase inhibition | Q57TT1 | TbPYK enzyme, Kinase-Glo Plus ATP luminescence, 45 min | Potency, µM (series often up to 76.8 µM), inactives show at the top dose activity, negative = inhibition, actives largely listed as inhibitors | 0.12% of 410,000 active | AID 624173; note: potency is the fitted concentration of half-maximal effect; % is set by controls: 0 for no effect and ±100 for the full control effect; nearly all actives have a fitted effect of over 50% in size
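Quantitative HTS: titrated library compounds versus trypanosomal pyruvate kinase in TEA buffer (pH 7.2) containing KCl, MgCl2, BSA and Tween-20. Reactions were initiated with ADP, 130 uM final. Kinase-Glo Plus luminescence was read after 45 min at RT.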
RE007 growth inh: less growth of the S. pombe RE007 Vpr strain; S. pombe RE007 Vpr strain, BacTiter-Glo ATP luminescence, 24 h; Potency, µM (titrated, usually from 92.2 µM), without a hit: top-dose activity change, negative = less growth, most hits filed as inhibitors; 0.21% of 360,000 active; AID 651644; active = well fitted falling curve with a large enough effect; inconclusive = small, poorly fitted or top-dose-only effect; inactive = no such curve, though single readings can be large or run the other way; note: potency is the fitted concentration of half-maximal effect; % is set by controls: 0 for no effect and ±100 for the full control effect; nearly all actives have a fitted effect of over 50% in size
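Fission yeast RE007 carrying one integrated HIV-1 vpr copy, seeded at OD 0.01 in PMG+AL medium with 23 nL pinned compound. Grown 24 h at 30 degrees; viability read by BacTiter-Glo luminescence after 5 min.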
Shiga inhibitor: inhibitors of Shiga toxin in Vero cells | Vero cells, Shiga toxin protein synthesis inhibition reporter | inhibition, % at 38.7 µM | 9.2% of 290,000 active; in the data active = inhibition mostly above about 28%, no sharp cut-off; inactive = mostly below about 43%; note: 0% is about no effect
Giardia FBPA inh: inhibitors of Giardia lamblia fructose-1,6-bisphosphate aldolase. A8B2U2. purified Giardia FBPA. Potency, µM (titrated, usually from 59.6 µM), for the others: at the top dose activity, negative = inhibition, most hits filed as inhibitors. 0.71% of 290,000 active; note: potency is the fitted concentration of half-maximal effect; % is set by controls: 0 for no effect and ±100 for the full control effect; nearly all actives have a fitted effect of over 55% in size
Target sequence (A8B2U2 whole entry, looked up): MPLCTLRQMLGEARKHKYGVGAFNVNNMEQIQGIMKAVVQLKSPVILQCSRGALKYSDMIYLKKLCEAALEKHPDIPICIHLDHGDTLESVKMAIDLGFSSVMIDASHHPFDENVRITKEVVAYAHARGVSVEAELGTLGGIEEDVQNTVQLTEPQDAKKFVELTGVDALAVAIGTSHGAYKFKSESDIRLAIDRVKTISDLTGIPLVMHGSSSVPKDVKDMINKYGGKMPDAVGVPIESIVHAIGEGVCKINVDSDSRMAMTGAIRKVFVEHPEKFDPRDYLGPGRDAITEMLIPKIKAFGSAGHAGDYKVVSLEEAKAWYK
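Giardia FBPA (40 nM reagent) was preincubated 10 min at RT with compound (up to 57.5 uM final), then substrate plus GAPDH/TPI/NAD/arsenate coupling system with diaphorase/resazurin was added; resorufin fluorescence (525/598 nm) was read after 20 min.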
LmPK inhibitor: blocks Leishmania mexicana pyruvate kinase activity | Q27686 | purified LmPK, Kinase-Glo ATP luminescence, 1 h | Potency, µM (doses to about 57.5 µM), for the others: at the highest dose activity change, negative = inhibition, usual class: inhibitors | 0.37% of 290,000 active; note: potency is the fitted concentration of half-maximal effect; % is set by controls: 0 for no effect and ±100 for the full control effect
Target sequence (Q27686 whole entry, looked up): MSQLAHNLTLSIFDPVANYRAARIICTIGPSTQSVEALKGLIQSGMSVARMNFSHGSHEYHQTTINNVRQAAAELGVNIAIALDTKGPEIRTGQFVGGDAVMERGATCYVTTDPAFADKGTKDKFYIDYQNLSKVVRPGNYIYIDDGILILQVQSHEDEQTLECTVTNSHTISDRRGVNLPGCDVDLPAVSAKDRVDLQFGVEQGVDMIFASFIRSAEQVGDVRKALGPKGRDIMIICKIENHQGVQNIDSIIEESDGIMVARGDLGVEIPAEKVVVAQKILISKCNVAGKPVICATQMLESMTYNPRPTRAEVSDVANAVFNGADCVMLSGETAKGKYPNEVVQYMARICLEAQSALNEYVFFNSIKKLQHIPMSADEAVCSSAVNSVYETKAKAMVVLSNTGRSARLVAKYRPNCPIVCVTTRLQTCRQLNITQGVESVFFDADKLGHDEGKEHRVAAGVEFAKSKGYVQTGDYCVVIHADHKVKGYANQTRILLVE
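In 50 mM imidazole pH 7.2 with 7 mM MgCl2, LmPK (0.1 nM) turned over PEP (0.5 mM) and ADP (0.1 mM) for 1 h at room temperature. Luciferase read-out of ATP.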
CHX counter: counter-screen hit for Shiga toxin inhibitors, cycloheximide; cell reporter, cycloheximide protein synthesis inhibition counterscreen; max response, %; 12% of 300,000 active; in the data active = max response mostly above about 13%, no sharp cut-off; inactive = mostly below about 14%; note: read at 38.3 µM for the half of the compounds with a filed dose; 0% is about no effect
An asterisk follows results filed as active; ? = inconclusive; / = no result given; + = active, no number. Many of the other results were omitted from the sample, so hits are more common in it than they were. Unless noted, calls come from the whole dose curve; as a rule, active = well fitted curve in the direction sought with a large enough effect; inconclusive = small, poorly fitted or top-dose-only effect, or another doubt; inactive = no such curve, though single readings can be large; an effect the other way counts as inactive or inconclusive.

SMILES | Tb PYK inh | RE007 growth inh | Shiga inhibitor | Giardia FBPA inh | LmPK inhibitor | CHX counter
O=c1c2cccnc2n(Cc2ccccc2F)c(=O)n1Cc1ccccc1Cl | -2.0% | / | / | / | / | /
CCOCCOC(=O)C1=C(C)Nc2ccc(C)cc2S1 | -16.4% | -1.5% | 50.4 | -11.6% | -0.1% | 21.8*
CCOc1ccc(NC(=O)NCc2ccco2)cc1 | 2.8% | -1.4% | 24.9 | 1.6% | -2.9% | 12.2*
CCOc1ccc(Nc2oc(/C=C/c3cc(OC)c(OC)c(OC)c3)nc2C#N)cc1 | 0.2% | / | / | / | / | /
CC(Cl)C(=O)c1c[nH]c2ccccc12 (centres undefined) | -0.7% | -7.1% | -4.9 | 0.2% | 4.8% | -2.0
COc1ccc2nc(N3CCN(C(=O)C4CC4)CC3)sc2c1 | 1.0% | / | / | / | / | /
O=C(CSc1nnc(-c2ccc(O)cc2)o1)Nc1cccc(O)c1 | 0.9% | 78.1% | 63.9 | 6.9% | 1.9% | 24.0*
CC(=O)Nc1ccccc1-c1nc2ccccc2n(CC(=O)Nc2ccc(C)c(Cl)c2)c1=O | -1.6% | / | / | / | / | /
Cc1cccc(CSc2ncc(Cl)c(C(=O)Nc3sc4c(c3C#N)CCCC4)n2)c1 | -4.0% | / | / | / | / | /
CCOc1ccc(-c2cnc3ccccc3n2)cc1 | -11.7% | -8.9% | 95.9* | 2.6% | ? | 39.6*
FC(F)(F)c1cccc(NC(=S)NCc2ccc(Cl)cc2)c1 | 3.8% | 16.4% | 10.9 | -5.0% | 1.3% | -1.6
Cc1ccccc1C(=O)O/N=C(\N)c1cccc([N+](=O)[O-])c1 | 2.4% | -5.8% | 99.5* | -15.0% | -7.2% | 65.4*
COc1ccc(C(=O)N/N=C(/C)c2cccc(NC(=O)c3ccccc3F)c2)cc1 | 1.1% | -9.5% | 25.4 | / | -1.6% | 20.3
O=C(NCCO)c1ccc(CSc2nc3ccccc3[nH]2)cc1 | -4.2% | 2.2% | 18.5 | 0.3% | -5.0% | 17.4*
O=C(Nc1cccnc1)c1ccc(COc2ccccc2Br)cc1 | -8.1% | -18.0% | 31.9 | 0.3% | -5.7% | 24.3*
CC(=O)Oc1ccc(/C=C2\N=C(C3CCCCC3)OC2=O)cc1 | 0.4% | -14.1% | -2.9 | 3.5% | 4.5% | 4.3
Cc1ccc(-n2c(SCC(=O)N3CCCc4ccccc43)nc3c([nH]c4ccccc43)c2=O)cc1 | 1.6% | / | / | / | / | /
COc1ccc(CCC(=O)NCc2nc3cccnc3n2Cc2cccc(OC)c2)cc1 | 1.4% | / | / | / | / | /
Cc1ccc(Nc2nc(C)nc(N)c2S(=O)(=O)c2ccccc2)cc1 | 3.7% | / | / | / | / | /
O=c1cc(CSc2nnc(Nc3ccccc3)s2)nc2sccn12 | -2.4% | 0.0% | -31.9 | ? | 7.5% | -0.8
Cc1cccnc1NC(=O)NC(=O)c1ccc(C(C)(C)C)s1 | 0.7% | -16.2% | 63.2* | 2.6% | -0.8% | 37.7*
Cc1ccc(NC(=O)[C@H](CSCc2ccccc2)N2Cc3ccccc3C2=O)cc1 | -2.4% | / | / | / | / | /
CCCSCCCNC(=O)CN1C(=O)CCn2nc(-c3cn(C)c4ccccc34)cc21 | -1.5% | / | / | / | / | /
Cc1cc2ccccc2n1CCNC(=O)c1cccs1 | -13.6% | -4.2% | 31.5* | -13.3% | 0.9% | 17.0*
O=C(Nc1cccnc1)c1ccc(Oc2ccccc2)cc1 | 3.4% | -7.9% | 37.7* | -16.2% | ? | 33.6*
SMILES | Tb PYK inh | RE007 growth inh | Shiga inhibitor | Giardia FBPA inh | LmPK inhibitor | CHX counter
Nc1c(-c2cccc(Cl)c2)cnn1-c1ccccc1 | -4.3% | -1.9% | 70.5* | 0.5% | -1.8% | 45.1*
COc1ccc(C2CC(c3cccs3)=Nc3ccccc3S2)cc1 (centres undefined) | -1.6% | 14.1% | 82.8* | -3.5% | 2.0% | 61.4*
O=C(NCc1ccco1)c1ccc(Oc2ccccc2)cc1 | -4.3% | -14.2% | 75.7* | -18.9% | 4.1% | 54.5*
Cc1nn2c(-c3cccc(NC(=O)c4ccco4)c3)nnc2c2ccccc12 | 0.9% | 6.9% | 0.0 | 2.2% | -0.7% | 22.4*
Cc1cccc(NC(=O)Nc2ccccc2[N+](=O)[O-])n1 | -0.2% | -3.6% | 14.4 | 0.7% | -0.4% | 24.2*
Cc1cccc(C)c1N(CCCc1cccnc1)C(=O)[C@@H](C)N | -4.4% | / | / | / | / | /
Cc1ccc(C(=O)/C=C\Nc2ccc(C)c(C)c2)cc1 | -2.7% | 7.9% | 108.6* | 17.6% | -1.6% | 99.7*
Cc1nc2c(sc3nc4c(cc32)COC(C)(C)C4)c(=O)n1CC(=O)NCc1ccco1 | 0.1% | 12.4% | 39.1* | -0.6% | -4.7% | 24.2*
CS(=O)(=O)N(CC(=O)N1CCC(C(N)=O)CC1)c1cc(C(F)(F)F)ccc1Cl | 5.8% | 2.9% | -0.5 | -0.3% | 5.5% | -2.2
CC1=C(C)CC(C(=O)NNC(=O)c2cccc(Cl)c2)C(C(=O)O)C1 (centres undefined) | -15.8% | -3.6% | 50.4* | 18.6% | 2.2% | 37.2*
O=C(/C=C/c1cccs1)Nc1nccs1 | -1.6% | -9.3% | 110.6* | 5.3% | -4.3% | 40.7*
Cc1nnc(NC(=O)CSCc2cc(=O)c3ccccc3[nH]2)s1 | -12.2% | / | / | / | / | /
Cc1c(CC(=O)NCC(C)C)c(=O)oc2cc3c(cc12)CCC(C)(C)O3 | -6.0% | 13.1% | 40.6* | 7.3% | -5.9% | 23.0*
CCc1ccc(NC(=O)c2ccccc2SC)cc1 | 2.1% | -25.1% | 47.2 | -20.5% | ? | 31.3*
COc1cccc(CNc2nc3nc(C)c(Cl)c(=O)n3[nH]2)c1 | 2.9% | 1.7% | 4.1 | -8.0% | 1.0% | 3.5
O=C(CC1N=C2c3ccccc3N=C(SCc3cccc(Cl)c3)N2C1=O)NC1CCCCC1 (centres undefined) | -3.8% | / | / | / | / | /
CC(C)(C)C(=O)Nc1ccc(C(=O)NNC(=O)Cc2ccccc2)cc1 | -4.2% | 6.0% | 11.5 | -13.2% | 2.5% | 14.8*
COc1ccc(-c2cn[nH]c2N)cc1 | 2.9% | 5.8% | -2.7 | 11.9% | -1.0% | 11.4
CCCCc1nc2cc(C(=O)N3CCC[C@H]3CO)ccc2o1 | 10.3% | 1.3% | 38.5* | 11.5% | -1.1% | 19.6*
N/C(=N\OC(=O)c1ccc(Cl)cc1Cl)c1cccnc1 | -3.4% | -2.4% | 90.7* | 0.4% | ? | 34.9*
COc1cc(C2C(C#N)=C(N)OC3=C2C(=O)CC(C)(C)C3)ccc1OCCN1CCOCC1 (centres undefined) | 1.4% | -6.6% | 25.5 | 1.1% | 2.6% | 20.5*
CCOc1ccc(N)c(SSc2cc(OCC)ccc2N)c1 | ? | / | 88.0* | ? | 17.8% | 44.9*
COc1ccc(OC)c(NC(=O)c2cc3c(=O)n4cccc(C)c4nc3n2C)c1 | 3.7% | / | / | / | / | /
COc1cc(/C=N/Nc2nc3ccccc3s2)ccc1OC(=O)c1ccccc1F | -0.8% | 2.3% | + | -4.4% | -6.7% | 43.2*
Fc1cccc(Nc2nc3ccccc3n3nnnc23)c1 | 1.6% | 6.7% | 57.4 | 2.2% | 5.9% | 22.3

Compound activity: PubChem BioAssay, National Center for Advancing Translational Sciences (NCATS)
